In the library only some 2.7% were active in any assay of this set; here they are far more common.
PP5 primary – blocks human protein phosphatase 5 activity | P53041 | purified PP5c, OMFP substrate fluorescence | inhibition, % at 6.7 µM | 0.18% of 320,000 active | AID 1987;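 active means inhibition above the campaign's mean inhibition across all tested compounds plus 3 SD, cut at about 9.5% in these data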
PP1 counter – blocks human PP1-alpha phosphatase, a PP5 counter-screen | purified PP1alpha, OMFP fluorescence | inhibition, % at 6.7 µM | 0.9% of 320,000 active;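 active means inhibition above the mean inhibition of all tested compounds plus 3 SD, computed separately for each screening campaign, cut at about 15% in these data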
Target sequence (P62136 whole entry, looked up): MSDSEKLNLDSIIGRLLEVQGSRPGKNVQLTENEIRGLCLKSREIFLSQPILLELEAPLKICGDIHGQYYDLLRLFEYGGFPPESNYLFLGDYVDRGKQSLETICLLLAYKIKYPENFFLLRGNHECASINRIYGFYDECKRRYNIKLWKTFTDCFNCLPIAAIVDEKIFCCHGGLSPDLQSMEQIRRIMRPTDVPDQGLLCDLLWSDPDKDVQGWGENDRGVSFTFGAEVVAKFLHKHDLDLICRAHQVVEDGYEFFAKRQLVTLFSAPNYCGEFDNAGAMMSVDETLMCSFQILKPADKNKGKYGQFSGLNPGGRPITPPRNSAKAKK
TMEM16A act – activates or potentiates the mouse TMEM16A chloride channel; HEK293 TMEM16A/YFP-H148Q/I152L, iodide quench fluorescence; hits give low values; 0.3% of 340,000 active; B-score at 10 µM; Q8BHY3; AID 623877;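 active means fluorescence-ratio B-score plate-corrected deviation score at least 3 library SD below zero, with starting fluorescence score within 5 deviations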;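 further: channel opened by trigger with iodide after compound preincubation; score built on the fluorescence ratio of max minus min over baseline; more negative score means more quench and so TMEM16A activation or potentiation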
TMEM16A inh – inhibitors of mouse TMEM16A calcium-activated chloride channel | Q8BHY3 | HEK293 TMEM16A/YFP iodide influx fluorescence, ionomycin | normalized B-score (activity score, 25-100; higher = stronger inhibition) at 10 µM | 1.2% of 310,000 active | AID 588511;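 active means ratio plate-corrected score three or more library SD toward inhibition, starting fluorescence score within five deviations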;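 further: score derived from kinetic fluorescence span divided by baseline fluorescence per well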
FID counter – fluorescent intercalator displacement, NS3 helicase counter-screen | inhibition, % at 7.9 µM | DNA fluorescent intercalator displacement, fluorescence | 0.17% of 290,000 active | AID 1845; in the data active means inhibition above about 37%;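 further: higher means more ethidium bromide displaced from hairpin DNA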
PREPL inhibitor – inhibitors of human prolyl oligopeptidase-like enzyme PREPL; Q4J6C6; recombinant PREPL, fluorescence polarization activity-based probe; inhibition, % at 5.96 µM; 0.68% of 320,000 active; AID 2751; in the data active means inhibition above about 43%
PP1 inh confirm – human PP1 phosphatase inhibition, confirmation; shares compounds with PP1 counter; purified PP1alpha, OMFP substrate fluorescence; inhibition, % at 6.7 µM; 52% of 1,900 active; AID 2358;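 active means mean PP1 inhibition above a set limit taken from the earlier primary screen, cut at about 15% in these data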
PP5 counter – inhibits human PP5 phosphatase in PP1 counter-screen. AID 2360. 4% of 1,900 active. shares compounds with PP1 counter. purified PP5c, OMFP fluorescence. inhibition, % at 6.7 µM;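 active means mean PP5 inhibition over triplicate wells above about 9.5% taken from the earlier PP1 screen, limit read from the data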
Each line names hits and unclear results; the compound was inactive in the other large screens (follow-up assays come after a bar, where shown).

CC(=O)C1=C(O)C(=O)N(c2ccc(Br)cc2)C1c1ccc(Cl)cc1 (stereo unspecified)	PP1 counter 28 | PP1 inh confirm 21 | PP5 counter inactive
CC(NC(=O)COC(=O)Cc1ccc(Cl)cc1)c1ccccc1 (stereo unspecified)	none (no result: PP5 primary, PP1 counter, TMEM16A inh, FID counter)
Cc1nnc(SCC(=O)c2ccc(Cl)cc2)s1	none
O=C1CCc2cccc(O)c2N1	none (no result: PP5 primary, PP1 counter, TMEM16A inh, FID counter, PREPL inhibitor)
Cc1c(N2C(=O)/C(=C\c3ccccc3O)SC2=S)c(=O)n(-c2ccccc2)n1C	none
Cc1c(/C=N/n2cnnc2)c2ccccc2n1CCOc1ccc(Cl)cc1	PP1 counter 29 | PP1 inh confirm inactive | PP5 counter inactive
CN(CC(=O)Nc1ccccc1N1CCCC1)S(=O)(=O)c1ccc(F)cc1	PP1 counter 74 (no result: FID counter) | PP1 inh confirm inactive | PP5 counter inactive
Cc1cc(C)c2nc(N3C(=O)C(O)=C(C(=O)c4ccco4)C3c3cccc(O)c3)sc2c1 (stereo unspecified)	PP1 counter 34 (no result: TMEM16A inh, FID counter) | PP1 inh confirm 26 | PP5 counter inactive
COC(=O)NCN1C(=O)C2C3C=CC(C3)C2C1=O (stereo unspecified)	none
CCCCn1c2ccccc2c2nnc(SCC(=O)NC3=NN=C(c4ccccc4)CS3)nc21	PP1 counter 26 (no result: TMEM16A act) | PP1 inh confirm 27 | PP5 counter inactive
Cc1ccc(C)c(NC(=O)CSc2nc3nc(-c4cccs4)cc(C(F)(F)F)c3c(=O)[nH]2)c1	PP1 counter 23.0 | PP1 inh confirm inactive | PP5 counter inactive
O=C(Cc1ccsc1)NNC(=O)c1cccc(Cl)c1	none
NC(=O)CC(NC(=O)Cc1ccc(Br)cc1)c1ccc(NCCOc2ccccc2)c([N+](=O)[O-])c1 (stereo unspecified)	PP1 counter 20 (no result: FID counter) | PP1 inh confirm 26 | PP5 counter inactive
CC1=C(C(=O)OC(C)C)C(c2ccccc2)NC(=S)N1C (stereo unspecified)	none
O=C(CSc1nc2nc(-c3cccs3)cc(C(F)(F)F)c2c(=O)[nH]1)Nc1ccc(F)c(F)c1	PP1 counter 38.8, TMEM16A inh 25 | PP1 inh confirm 30.2 | PP5 counter inactive
Cc1ccc(Cl)c(OCC(=O)NCC(c2cccs2)N2CCOCC2)c1 (stereo unspecified)	none (no result: FID counter)
CN(C)CCCN=Cc1c(-c2ccccc2)[nH]n(-c2nc3ccccc3s2)c1=O	PP1 counter 25.8 | PP1 inh confirm inactive | PP5 counter inactive
COC(=O)c1ccc(CO/N=C/c2ccc(OC)cc2)o1	none
CCOc1cc(C=NN2CCCCCC2)ccc1O	none (no result: PP5 primary, PP1 counter, TMEM16A inh, FID counter, PREPL inhibitor)
CN(CC(O)CON=C1c2ccccc2-c2ccccc21)S(=O)(=O)c1ccc(Br)cc1 (stereo unspecified)	PP1 counter 40.5 | PP1 inh confirm inactive | PP5 counter inactive
O=C(Cc1cccc2ccccc12)N/N=C/c1ccc(Sc2nc3ccccc3s2)o1	none
O=S(=O)(c1cccc(-c2nnc(SCc3ccc(Cl)cc3)o2)c1)N1CCCCC1	none
O=C(COc1ccccc1)N1CCN(S(=O)(=O)c2ccc(Br)cc2)CC1	PP1 counter 22 | PP1 inh confirm inactive | PP5 counter inactive
COc1cccc(N2CCN(C(=O)C3CCC(=O)N(C4CCCCCC4)C3)CC2)c1 (stereo unspecified)	none
COc1ccc(Cc2nnc(NC(=O)Nc3ccc(F)cc3)s2)cc1	PP1 counter 21.6 | PP1 inh confirm inactive | PP5 counter inactive
O=S(=O)(Cc1cc(NCc2ccccc2)nc(-c2ccccn2)n1)c1ccccc1	PP1 counter 39.4 | PP1 inh confirm 46.3 | PP5 counter inactive
CCOc1cc(C2Nc3cccc4cccc(c34)N2)ccc1O	PP1 counter 24 | PP1 inh confirm inactive | PP5 counter inactive
Cc1ccc2c(c1)C(=O)C(=O)N2CC(=O)OC(C)C	none
COc1ccccc1-c1cc(-c2ccccc2)nc(SC(C(N)=O)c2ccccc2)c1C#N (stereo unspecified)	PP1 counter 19 | PP1 inh confirm 27 | PP5 counter inactive
COc1ccc2cc(OCC(=O)NNC(=O)Nc3ccc(C(C)=O)cc3)ccc2c1	PP1 counter 43 | PP1 inh confirm 41 | PP5 counter inactive
CCOC(=O)c1ccc(NC(=O)CSc2nnc(CCc3ccc(C)o3)n2-c2ccccc2)cc1	PP1 counter 19.3 | PP1 inh confirm inactive | PP5 counter inactive
Nc1cc(Nc2ccc(Br)cc2)nc(N)n1	none
O=C(NCC(c1ccco1)N1CCCC1)c1cc2cc(Cl)ccc2o1 (stereo unspecified)	none (no result: TMEM16A inh, FID counter)
CCN(CC)S(=O)(=O)c1ccc(N2CCN(C)CC2)c(NC(=O)CN2C(=O)NC3(CCCCC3)C2=O)c1	none (no result: PP5 primary, PP1 counter, TMEM16A inh, FID counter, PREPL inhibitor)
O=C(CSc1nccc(=O)[nH]1)NC1CCCC1	none
O=C(N/N=C/c1cc([N+](=O)[O-])ccc1O)c1cccc2cc[nH]c12	PP1 counter 29 | PP1 inh confirm 20 | PP5 counter inactive
NC(=O)CC(NC(=O)Cc1ccc(Br)cc1)c1ccc(NCCc2cccc(F)c2)c([N+](=O)[O-])c1 (stereo unspecified)	PP1 counter 18 (no result: FID counter) | PP1 inh confirm 23 | PP5 counter inactive
O=C(O)c1cc(-c2ccc(N3CCOCC3)cc2)nn1-c1ccc(F)cc1F	PP1 counter 24.2 | PP1 inh confirm 26.8 | PP5 counter inactive
O=c1oc(-c2ccc(O)c(O)c2)cc2cc(O)cc(O)c12	none (no result: PP5 primary, PP1 counter, TMEM16A inh, FID counter)
Cc1cc(C2=NNC(=Nc3ccc(S(=O)(=O)N4CCOCC4)cc3)SC2)c(C)n1C	PP1 counter 18 | PP1 inh confirm inactive | PP5 counter inactive
CN(Cc1ccco1)S(=O)(=O)c1ccc(CN2C(=O)c3cccnc3C2=O)s1	none
CCCCC[C@H]1CN(C2CCCCC2)C(=O)[C@@H]1CC(=O)NCc1ccccc1	none
CCC1CCCCN1S(=O)(=O)c1ccc(C(=O)Nc2nnc(-c3cccs3)o2)cc1 (stereo unspecified)	PP1 counter 40.6, TMEM16A inh 25 | PP1 inh confirm 33.1 | PP5 counter inactive
Nc1nc(N)c2cc(Sc3ccc4ccccc4c3)ccc2n1	PP1 counter 23 | PP1 inh confirm inactive | PP5 counter inactive
Cc1cccc2c1N(CCOc1ccc(C(C)(C)C)cc1)C(=O)C2=O	PP1 counter 23.3 | PP1 inh confirm inactive | PP5 counter inactive
CC(C)[C@H](NC(=O)c1ccco1)C(=O)OCC(=O)Nc1ccc(Cl)c(S(=O)(=O)N(C)C)c1	none

Assay outcomes from PubChem.
